# Test results: PubChem BioAssay
# The source made the active and inactive calls. Unless noted, how the calls were made is not given here.
# Legend:
# [1] = system: XIP peptide (Xip251-270) binding; test: small-molecule binders of XIP peptide, primary screen, biochemical, small-molecule microarray, fluorescence 635/667 nm, 0.1 µg/mL protein (AID 1182); settings: fluorescent protein binding, 635 nm, higher = more signal, called active from +8 up or from −8 down
# XIP peptide (Xip251-270) = test: small-molecule binders of XIP peptide, primary screen, biochemical, small-molecule microarray, fluorescence 635/667 nm, 0.5 µg/mL protein (AID 1183); settings: small-molecule microarray binding, fluorescence 635 nm; higher = more signal
# [2] = Plasmodium falciparum growth inhibition, primary screen, strain 3D7, DAPI fluorescence, 100 nL (AID 1184);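 further: parasites grown inside human red blood cells in medium with human serum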; settings: P. falciparum 3D7 growth, 3 d, higher = more signal
# [3] = target: Homeobox protein Hox-A13 (Mus musculus) (UniProt Q62424); test: inhibitors of HoxA13-DNA binding, primary screen, biochemical, fluorescence polarization, labeled oligonucleotide (AID 1185); settings: 15 min, higher = more signal, called active from +8 up or from −8 down
# [4] = inhibitors of hydroxyurea-induced Chk1 phosphorylation, primary screen, imaging, HeLa, phospho-Chk1 antibody, percent positive cells (AID 1186); settings: hydroxyurea-induced phospho-Chk1 immunofluorescence imaging, higher = more signal
# [5] = inhibitors of hydroxyurea-induced Chk1 phosphorylation, primary screen, imaging, HeLa, phospho-Chk1 nuclear intensity (AID 1187); settings: hydroxyurea-induced phospho-Chk1 immunofluorescence imaging, higher = more signal
# Chain of Homeobox protein Hox-A13 (Mus musculus) (Q62424 whole entry, looked up): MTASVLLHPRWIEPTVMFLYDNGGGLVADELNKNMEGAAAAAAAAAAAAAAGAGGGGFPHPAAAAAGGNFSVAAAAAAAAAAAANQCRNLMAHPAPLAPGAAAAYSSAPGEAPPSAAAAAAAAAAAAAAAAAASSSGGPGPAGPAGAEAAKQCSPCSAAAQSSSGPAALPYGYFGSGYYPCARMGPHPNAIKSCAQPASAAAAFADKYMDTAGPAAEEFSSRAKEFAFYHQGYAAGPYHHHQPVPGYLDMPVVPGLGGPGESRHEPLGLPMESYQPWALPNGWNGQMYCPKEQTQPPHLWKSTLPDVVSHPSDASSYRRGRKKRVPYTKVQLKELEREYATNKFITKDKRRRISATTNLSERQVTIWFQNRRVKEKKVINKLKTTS
Compound,composite z-score [1],composite z-score (XIP peptide (Xip251-270)),z-score [2],z-score [3],z-score [4],z-score [5]
C=CCOC(=O)[C@H]1[C@@H]2C(=O)O[C@@H](c3ccccc3)[C@@H](c3ccccc3)N2[C@@H](c2ccc(OCCOC(=O)[C@H]3C[C@H]4C(=O)N5CCC[C@H]5C(=O)N4[C@H]3c3ccc(O)cc3)cc2)[C@]12C(=O)Nc1ccccc12,0.0734 (inactive),0.803,-1.62,1.42 (inactive),-0.398 (inactive),0.207 (inactive)
COC(=O)c1c(CC[C@@H](CO)NC(=O)N2CCC[C@H]2Cn2cc(-c3ccccn3)nn2)oc(C(C)=O)c1C(=O)OC,1.82 (inactive),0.667,-1.04,-2.59 (inactive),-0.828 (inactive),-0.692 (inactive)
COC(=O)[C@@]1(Cc2ccccc2)[C@H]2c3cc(C(=O)N4CCCC4)n(Cc4cccc5ccccc45)c3C[C@H]2CN1C(=O)c1ccccc1,0.112 (inactive),-0.569,-1.35,-3.06 (inactive),1.05 (inactive),0.243 (inactive)
N#Cc1ccc(NN2C(C(O)c3c(F)cccc3Cl)C=CC3C(=O)N(c4ccccc4)C(=O)C32)cc1 (configuration not stated),0.817 (inactive),0.748,-0.677,0.238 (inactive),0.0345 (inactive),0.0457 (inactive)
COCCOC(=O)N1C(=O)[C@@]2(c3cc(C#CC4=CCCCC4)ccc31)[C@H](C(N)=O)[C@H]1C(=O)O[C@H](c3ccccc3)[C@H](c3ccccc3)N1[C@@H]2c1ccc(OCCO)cc1,0.134 (inactive),0.729,-2,2.15 (inactive),-0.116 (inactive),-0.321 (inactive)
COc1cc2c(cc1OC)CN(C(=O)[C@@H]1[C@H]3C(=O)O[C@H](c4ccccc4)[C@H](c4ccccc4)N3[C@H](c3ccc(O)cc3)[C@@]13C(=O)Nc1ccc(C#CC4(O)CCCCCC4)cc13)CC2,0.479 (inactive),0.774,-0.489,-1.53 (inactive),0.263 (inactive),0.812 (inactive)
COc1ccc(NN2C(C(O)c3ccc([N+](=O)[O-])cc3)C=CC3C(=O)N(C4CCCCC4)C(=O)C32)cc1 (configuration not stated),-0.025 (inactive),-0.0788,-0.0215,-3.73 (inactive),-0.414 (inactive),-0.331 (inactive)
COc1ccc(CCNC(=O)[C@@H]2c3ccccc3C(=O)N(C3Cc4ccccc4C3)[C@H]2c2ccc(CO)cc2)cc1,1.14 (inactive),0.219,-0.268,-3.47 (inactive),-0.222 (inactive),-0.28 (inactive)
CCOC(=O)[C@H]1C/C=C/C[C@H](C(=O)OCC)C(=O)O[C@H]2[C@@H](OC)O[C@H](CO)[C@@H](OC(=O)Nc3ccc(C#N)cc3)[C@@H]2OC1=O,1.09 (inactive),0.84,-2.07,-1.69 (inactive),-0.892 (inactive),-1.88 (inactive)
C=CCOC(=O)[C@H]1[C@@H]2C(=O)O[C@@H](c3ccccc3)[C@@H](c3ccccc3)N2[C@@H](c2ccc(OCCOC(=O)[C@@H]3C[C@@H]4C(=O)N[C@@H](CCCCN(C)C)C(=O)N4[C@@H]3c3ccc(O)cc3)cc2)[C@]12C(=O)Nc1ccc(I)cc12,1.74 (inactive),0.805,-0.174,6.34 (inactive),0.936 (inactive),0.679 (inactive)
COC(=O)[C@@]1(Cc2ccccc2)[C@H]2c3cc(C(=O)N4CCCC4)n(Cc4nc5ccccc5[nH]4)c3C[C@H]2CN1C(=O)c1ccccc1,1.33 (inactive),0.213,-1.65,-3.97 (inactive),-1.01 (inactive),-0.881 (inactive)
CCCCc1cn(C[C@H](Cc2ccccc2)NC(=O)N[C@H](CO)CCc2oc(C(C)=O)c(C(=O)OC)c2C(=O)OC)nn1,0.703 (inactive),0.512,-1.92,-4.73 (inactive),-0.185 (inactive),-0.228 (inactive)
CN1C(=O)C2C=CC(C(O)C3=C[C@H]4C[C@@H](C3)C4(C)C)N(Nc3ccccc3)C2C1=O (some centres not stated),0.654 (inactive),0.151,0.821,-3.75 (inactive),-0.556 (inactive),-0.864 (inactive)
OC([C@@H]1CC(c2ccccc2)=NO1)[C@H]1CC(c2ccccc2)=NO1 (some centres not stated),0.267 (inactive),-0.444,0.557,-0.163 (inactive),-0.801 (inactive),-1.25 (inactive)
CC(C)C[C@@H]1NC(=O)[C@H]2C[C@@H](C(=O)NCCCCCCN)[C@@H](c3ccc(O)cc3)N2C1=O,1.43 (inactive),0.776,-0.108,-2.64 (inactive),0.273 (inactive),-0.265 (inactive)
CN(C)CCCNC(=O)[C@@]1(c2ccc([N+](=O)[O-])cc2)CC(=O)N(C2CCCCC2)[C@@H]1c1ccc(CO)cc1,-0.209 (inactive),-0.0124,-1.11,-0.842 (inactive),-0.196 (inactive),-0.495 (inactive)
CC(C)N1C(=O)[C@@]2(Cc3ccccc31)c1ccccc1C(=O)N(C1CCCCC1)[C@H]2c1ccc(CO)cc1,-0.091 (inactive),0.709,-0.288,-0.666 (inactive),-0.0292 (inactive),0.029 (inactive)
CC(C)C(=C=CC[C@@H](O)c1ccccc1OCCO)CCO,0.305 (inactive),-0.161,-0.637,-2.91 (inactive),-0.306 (inactive),0.231 (inactive)
C=CC[C@]12N=C(c3ccc(OCCCO)cc3)O[C@H]1c1ccccc1N(Cc1ccccc1)C2=O,0.0479 (inactive),0.586,-2.17,0.196 (inactive),-0.241 (inactive),-0.197 (inactive)
CN1C2C=C(CCCO)C(C3C(=O)N(C(N)=O)C(=O)C32)C1c1ccc(CN2CCCC2)cc1 (configuration not stated),0.276 (inactive),0.297,0.446,-5.26 (inactive),0.0965 (inactive),-0.0741 (inactive)
C=CCN1C(=O)[C@]2(O[C@H](CCO)[C@@H]([Si](C)(C)c3ccc(OC)cc3)[C@@H]2C)c2cc(N3CCCCC3=O)ccc21,0.238 (inactive),0.732,-2.66,-6.28 (inactive),-0.147 (inactive),-0.56 (inactive)
COCCOC(=O)N1C(=O)[C@@]2(c3cc(C#CC4=CCCCC4)ccc31)[C@H](C(=O)Nc1nc3ccccc3s1)[C@H]1C(=O)O[C@H](c3ccccc3)[C@H](c3ccccc3)N1[C@@H]2c1ccccc1OCCO,0.494 (inactive),0.698,-2.04,1.67 (inactive),-0.169 (inactive),-0.114 (inactive)
O=C1O[C@H](c2ccccc2)[C@H](c2ccccc2)N2[C@H]1[C@@H](C(=O)O)[C@]1(C(=O)Nc3ccc(C#CCCO)cc31)[C@H]2c1ccc(O)cc1,0.207 (inactive),0.901,-0.136,-5.42 (inactive),0.11 (inactive),-0.002 (inactive)
C=C(CCCC)/C(=C/C[C@@H](OC(C)=O)c1ccccc1OCCO)c1cnc2ccccc2c1,-0.475 (inactive),0.234,-3.01,-5.06 (inactive),1.11 (inactive),0.212 (inactive)
O=C1OCC=C[C@H]2OC34C=CCN(CCN5CCOCC5)C(=O)[C@H]3N(CCCO)C(=O)[C@@H]4[C@@H]12 (some centres not stated),-0.0676 (inactive),-0.0046,-1.83,-4.01 (inactive),0.2 (inactive),0.099 (inactive)
COc1ccc(C#Cc2ccc3c(c2)[C@]2(C(=O)N3)[C@H](c3ccccc3OCCO)N3[C@H](c4ccccc4)[C@H](c4ccccc4)OC(=O)[C@H]3[C@@H]2C(=O)O)cc1,2.03 (inactive),0.695,-1.27,-4.32 (inactive),-0.331 (inactive),-0.416 (inactive)
COc1ccc(C(=O)Nc2ccc(CN3C(=O)[C@@]4(O[C@@H](CC(=O)N5CCC[C@H]5CO)[C@H]([Si](C)(C)c5ccc(OC)cc5)[C@H]4C)c4ccccc43)cc2)cc1,0.135 (inactive),0.703,-0.183,-3.33 (inactive),-0.0567 (inactive),0.829 (inactive)
